Screening data deposited in PubChem by Center for Chemical Genomics, University of Michigan.
Dicer inh: inhibitors of human Dicer processing of pre-microRNA; Q9UPY3; cat-ELCCA pre-miR-21 Dicer processing, chemiluminescence; active compounds read high; z-score at 25 µM; hit rate 6% among 47,000; in the data active = z-score above about 3, passing the limit was not always enough;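 also: plate controls were vehicle for no effect and no enzyme for full effect; higher signal means more uncleaved substrate so more Dicer inhibition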
An asterisk follows results filed as active; ! = a repeat was not active. The entries come from a sample that favours hits as a whole.

SMILES	Dicer inh
O=C(O)CCCC(=O)NC1CCCc2ccccc21 (centres undefined)	-1.7
Cc1cc(C)cc(NC(=O)Oc2ccccc2N2CCCCC2)c1	10
CC(C)CC(NC(=O)Cc1ccsc1)C(=O)NN (centres undefined)	-2.8
CC(O)CN1C(=O)c2cccc3cccc(c23)C1=O (centres undefined)	3.2*
CCCCN(C(=O)NC(=O)Nc1ccc(Cl)cc1)S(C)(=O)=O	-0.52
O=C(Nc1c(C(=O)c2ccc(Br)cc2)oc2ccccc12)c1ccco1	-1
COc1cc(C2C(C#N)=C(N)Oc3cc(O)ccc32)ccc1OCc1ccc(F)cc1 (centres undefined)	-2.1
CSc1ccc(/C=C/c2noc(-c3ccccc3O)n2)cc1	-1.9
Cc1ccc(CNc2ccc(N3CCOCC3)c(Cl)c2)s1	1.4
c1nc(N2CCCC2)c2c3c(sc2n1)CCCC3	-0.19
O=[N+]([O-])c1cccnc1N/N=C/c1cccc(C(F)(F)F)c1	-0.5
CC1=C(C(=O)OCC2CCCO2)C(c2coc3ccc(Cl)cc3c2=O)C2=C(CCCC2=O)N1 (centres undefined)	2.1
CN1C(=O)C2(/C(=C(/O)c3ccc(Cl)cc3)C(=O)C(=O)N2CCCN2CCOCC2)c2ccccc21 (centres undefined)	10
CSC(=NCc1ccccn1)NC#N	0.07
COC(=O)CSc1n[nH]c(=O)[nH]c1=O	0.14
CCCSc1nnc2c(n1)OC(/C=C/c1ccc([N+](=O)[O-])o1)Nc1ccccc1-2 (centres undefined)	3.5*
Cc1cc(C)c2c(N)c(C(=O)NN)sc2n1	-1.3
CCOC(=O)c1oc2cc(O)c(CC)cc2c(=O)c1-c1ccc2c(c1)OCCO2	4.5*
NC(=S)c1ncc(C(F)(F)F)cc1N1CCCC1	0.07
CCCCN1C(=O)C(O)(CC(=O)c2ccc(C)s2)c2cc(Br)ccc21 (centres undefined)	2.3
Cc1ccc(S(=O)(=O)CC(O)COc2ccc(Br)cc2)cc1 (centres undefined)	-0.77
COC(=O)c1cc(OC)ccc1Oc1cccc(OC)c1	-1.2
O=C(O)CCCNc1ncnc2ccccc12	-0.76
CN(C)c1ccc(/C=C/c2noc(-c3ccccc3O)n2)cc1	5.8*
CC(C)N(C(=O)CN(C#N)c1nc(N(C)C)nc(N(C)C)n1)c1ccccc1	5.2*
SMILES	Dicer inh
COC(=O)C1=C(C)Nc2c(c(=O)n(C)c(=O)n2C)C1c1ccc(Br)cc1 (centres undefined)	3.4*
O=C(Nc1cccc(-c2nc3ccccc3o2)c1)c1ccc([N+](=O)[O-])o1	3.5*
Cc1csc2c(NC(C)C)ncnc12	1.2
COc1ccc(C2CC(=O)C3=C(C2)Nc2ccccc2NC3c2ccc(F)c(F)c2)cc1 (centres undefined)	2.7
O=c1[nH]c(/C=C/c2cn(Cc3ccccc3)c3ccccc23)nc2ccccc12	2.1
N#Cc1cccc(Nc2ncnc(N)n2)c1	1.2
Cc1ccc2c(c1)N(C)/C(=C/c1ccc3ccccc3[n+]1C)S2	-0.12
CCCOC(=O)COc1ccc2c(=O)c(Oc3ccc(OC)cc3)coc2c1	1.7
Cn1c(-c2ccc(F)cc2)cnc1NCc1cc(Cl)ccc1O	5.6*
CSc1nnc(SC)n1CCNC(=O)c1cccc(Cl)c1	-0.27
COc1ccc(C2=NN3C(C2)c2cc(Cl)ccc2OC3c2cccnc2)cc1 (centres undefined)	2.7
COc1cccc(C2Oc3ccccc3C3CC(c4ccccc4O)=NN32)c1 (centres undefined)	3.8
CC1(C)CC(=O)C2=C(C1)OC1CCCCC21 (centres undefined)	3.4*
CCc1n(CC(O)COc2cccc(Cl)c2)c2ccccc2[n+]1C (centres undefined)	0.01
CC(C)(C)c1ccc(OCC(O)Cn2c(CO)nc3ccccc32)cc1 (centres undefined)	-0.85
CCCc1c(O)ccc2c(=O)cc(C(=O)O)oc12	-0.13
CC(C)(C)c1cc2nc(C(F)(F)F)cc(Oc3ccccc3)n2n1	0.23
COc1ccc(C(=O)Cn2c3ccccc3n3nc(-c4ccco4)nc23)cc1	1.4
Cc1c(C#N)c(Sc2cccc(C(F)(F)F)c2)nc2ccccc12	-1.1
CN1N=C(c2ccccc2)CSC1=Nc1ccc(OC(F)(F)F)cc1	-0.1
Brc1ccc(-c2cnc(/C=C/C=C/N3CCOCC3)s2)cc1	-0.69
CSc1ccc(C2c3c(oc4ccc(C)cc4c3=O)C(=O)N2c2ccccn2)cc1 (centres undefined)	-0.25
CCCCCCCNC1CC(=O)N(c2ccc(Br)cc2)C1=O (centres undefined)	0.02
Cc1[nH]nc(NCc2cccnc2)c1[N+](=O)[O-]	-0.07
Cc1ccc(-c2cc(C(F)F)n3ncc(C(=O)NC4CCCC4)c3n2)cc1	1.5
SMILES	Dicer inh
CC1=C(C(=O)OCCOC(C)C)C(c2coc3ccccc3c2=O)C2=C(CC(C)(C)CC2=O)N1 (centres undefined)	1.3
CC1(C)S[C@H](CNC(=O)Cc2ccccc2)N[C@H]1C(=O)O	4*
NC(N)=N/N=C/c1ccc(Cl)cc1Cl	4.5*!
O=C1CS/C(=N/N=C/c2ccn[nH]2)N1	-0.26
COc1cccc(-c2ccc(-c3noc(-c4ccc(F)cc4)n3)c(OC)n2)c1	-0.01
O=C(NCc1ccc(F)cc1)c1nn2c(c1Cl)NC(c1ccco1)CC2C(F)(F)F (centres undefined)	5.1*
Cc1ccccc1NC(=O)Nc1cc(-c2ccccc2)nn1C	3
COC(=O)CSC1CS(=O)(=O)c2cc([N+](=O)[O-])ccc21 (centres undefined)	-1.1
COc1ccc2nc3ccccc3c(N)c2c1	4*
COC(=O)C1=NNC2C(=O)N(c3ccc(F)cc3)C(=O)C12 (centres undefined)	1.8
Cc1cc(Br)ccc1NCN1C(=O)c2ccccc2C1=O	9.1
COc1ccc(NC(=O)Nc2c(C)noc2-c2ccccc2)cc1	1.5
Cc1ccc(C(=O)CC(Sc2ccccc2N)c2ccc([N+](=O)[O-])cc2)cc1 (centres undefined)	-2.1
Cc1ccc(S(=O)(=O)Nc2ccc3[nH]cc(Cl)c3c2)cc1	3.1*
Cc1ccc(NC(=O)CCS(=O)(=O)Cc2ccccc2)c(Br)c1	4.5*
CCOc1nc(C)ccc1-c1noc(-c2ccccc2Cl)n1	0.5
Cc1csc(NS(=O)(=O)c2ccc(Cl)cc2)c1-c1nc2ccccc2s1	4.2*
CCCc1cc(=O)[nH]c(SCC(=O)Nc2nc3ccc(OC)cc3s2)n1	1.7
CN(CCc1ccccn1)Cc1ccc(F)cc1	-0.8
Cc1sc(NC(=O)c2ccc(C(C)(C)C)cc2)c(C#N)c1C	2.6
